Test [1] relates to RAW-Dual. Briefly: NF-kB SEAP reporter activity, fold change vs agonist alone; cytotoxicity flag (confluency mask): not cytotoxic; higher = enhanced NF-kB activity. In a few lines: (§1)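 RAW-Dual macrophages were seeded in DMEM at 50,000 cells/well in 384-well plates, given 50 nL of library stock by pin tool, and given a PRR agonist 1 h later. Plates were held at 37 °C, 5% CO2 for 20 hours, after which supernatant was read for IRF by QuantiLuc luminescence and for NF-κB by QuantiBlue absorbance at 620 nm. Reporter activity is expressed as fold change over wells that received agonist alone. A well was called cytotoxic when IncuCyte confluency fell below 70% of agonist controls in both mask sets.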

Test [2] concerns RAW-Dual. Briefly: NF-kB SEAP reporter activity, fold change vs agonist alone; higher = enhanced NF-kB activity. In a few lines: as §1
In test [3] the test system is RAW-Dual. Kind of test: NF-kB SEAP reporter activity, fold change vs agonist alone; cytotoxicity flag (confluency mask): cytotoxic (confluency <70% of control); higher = enhanced NF-kB activity. In a few lines: as §1
The mark [4] stands for this setting: agonist: ODN 1826 (TLR9) 0.5 ug/mL.
Where [5] appears, read: agonist: Pam2CSK4 (TLR2/6) 0.1 ug/mL.
The mark [6] stands for this setting: agonist: Pam3CSK4 (TLR2/1) 0.1 ug/mL.
[7] abbreviates: library stock concentration (final ~1000-fold dilution): 10 mM, cytotoxicity flag (confluency mask): not cytotoxic, agonist: Imiquimod (TLR7) […].
The mark [8] stands for this setting: library stock concentration (final ~1000-fold dilution): 10 mM, cytotoxicity flag (confluency mask): not cytotoxic, agonist: MPLA (TLR4) […].

SMILES strings stand for the structures. Several values for one entry are separate records, joined by “and”; a condition that tells them apart may be missing. Equal values may be shown once. ± gives the standard deviation of the averaged measurements. Over roughly 2,900 compounds, “NF-kB SEAP reporter activity, fold change vs agonist alone” has its median near 0.99; the highest 2% begin near 2.6. The sample as a whole holds a higher share of the highest values than the screen did.

On to `Nc1nc(F)nc2c1ncn2C1OC(COP(=O)(O)O)C(O)C1O` (stereo not given) (library stock concentration (final ~1000-fold dilution): 10 mM), for which the “NF-kB SEAP reporter activity” value worked out at 1.14 with RAW-Dual [1] (agonist: LPS (TLR4) 0.1 ug/mL), 1.01 with RAW-Dual [1] (setting [4]), 1 with RAW-Dual [1] (setting [5]) and 1.15 with RAW-Dual [1] (setting [6]).
Take `Nc1nc(F)nc2c1ncn2C1OC(COP(=O)(O)O)C(O)C1O` (stereo not given): the “NF-kB SEAP reporter activity” value in the test on RAW-Dual [2] (setting [7]) was determined as 0.903; in the test with RAW-Dual [2] (setting [8]), 1.03.
Turning to `O=C(c1ccccc1)c1ccc2nc(NC(=O)c3csc(C4CCN(c5ncnc6ccsc56)CC4)n3)[nH]c2c1` (library stock concentration (final ~1000-fold dilution): 10 mM), the “NF-kB SEAP reporter activity” value with RAW-Dual [1] (agonist: LPS (TLR4) 0.1 ug/mL) is 2.75 and 2.17; in the test with RAW-Dual [1] (setting [4]), 1.57 and 1.25; in the test on RAW-Dual [1] (setting [5]), 0.384 and 0.435; in the test with RAW-Dual [1] (setting [6]), 0.694 and 0.75.
As to `CNC(C)C(=O)NC(C(=O)N1CCCC1C(=O)NC1c2ccccc2CC1OCC#CC#CCOC1Cc2ccccc2C1NC(=O)C1CCCN1C(=O)C(NC(=O)C(C)NC)C1CCCCC1)C1CCCCC1` (stereo not given), the “NF-kB SEAP reporter activity” value was 0.836 in the test on RAW-Dual [2] (library stock concentration (final ~1000-fold dilution): 10 mM water, cytotoxicity flag (confluency mask): cytotoxic (confluency <70% of control), agonist: Imiquimod (TLR7) […]) and 0.786 in the test on RAW-Dual [2] (library stock concentration (final ~1000-fold dilution): 10 mM water, cytotoxicity flag (confluency mask): cytotoxic (confluency <70% of control), agonist: MPLA (TLR4) […]).
Regarding `CNC(C)C(=O)NC(C(=O)N1CCCC1C(=O)NC1c2ccccc2CC1OCC#CC#CCOC1Cc2ccccc2C1NC(=O)C1CCCN1C(=O)C(NC(=O)C(C)NC)C1CCCCC1)C1CCCCC1` (stereo not given) (library stock concentration (final ~1000-fold dilution): 10 mM water), the “NF-kB SEAP reporter activity” value in the test with RAW-Dual [3] (agonist: LPS (TLR4) 0.1 ug/mL) amounted to 0.764; with RAW-Dual [3] (setting [4]), 1.11; with RAW-Dual [3] (setting [5]), 0.798; with RAW-Dual [3] (setting [6]) it was 0.718.
As for `CC1(F)C(O)C(CO)OC1n1ccc(=O)[nH]c1=O` (stereo not given), the “NF-kB SEAP reporter activity” value with RAW-Dual [2] (setting [8]) came to 1.02.
Turning to `CC1(F)C(O)C(CO)OC1n1ccc(=O)[nH]c1=O` (stereo not given) (library stock concentration (final ~1000-fold dilution): 10 mM), the “NF-kB SEAP reporter activity” value with RAW-Dual [1] (agonist: LPS (TLR4) 0.1 ug/mL) was determined as 1.26; with RAW-Dual [1] (setting [4]) it was 0.945; with RAW-Dual [1] (setting [5]), 0.82; in the test with RAW-Dual [1] (setting [6]), 0.78.
For `CC1COCCN1c1cc(-c2ccnn2C)c2ccnc(-c3ccn[nH]3)c2n1.Cl` (stereo not given) (library stock concentration (final ~1000-fold dilution): 10 mM), in that order: 1.89, 0.957, 1.09 and 1.19.
Regarding `CC1COCCN1c1cc(-c2ccnn2C)c2ccnc(-c3ccn[nH]3)c2n1.Cl` (stereo not given), the “NF-kB SEAP reporter activity” value turned out to be 1.48 in the test on RAW-Dual [2] (setting [7]) and 2.05 in the test with RAW-Dual [2] (setting [8]).
`CC(C)NCC(O)COc1cccc2ccccc12.Cl` (stereo not given) (library stock concentration (final ~1000-fold dilution): 10 mM): the “NF-kB SEAP reporter activity” value was 0.913 with RAW-Dual [1] (agonist: LPS (TLR4) 0.1 ug/mL), 0.94 in the test with RAW-Dual [1] (setting [4]), 0.822 in the test with RAW-Dual [1] (setting [5]) and 1.08 in the test on RAW-Dual [1] (setting [6]).
`CC(C)NCC(O)COc1cccc2ccccc12.Cl` (stereo not given): the results for the “NF-kB SEAP reporter activity” value in the test with RAW-Dual [2] (setting [7]) and in the test with RAW-Dual [2] (setting [8]) were 1.07 and 1.04, respectively.
For `CNCCN(C)Cc1c[nH]nc1-c1ccc(OC2CC(OCCC3CCOCC3)C2)cc1.Cl.Cl` (stereo not given), in that order: 0.935 and 1.07.
Turning to `CNCCN(C)Cc1c[nH]nc1-c1ccc(OC2CC(OCCC3CCOCC3)C2)cc1.Cl.Cl` (stereo not given) (library stock concentration (final ~1000-fold dilution): 10 mM), the “NF-kB SEAP reporter activity” value was 0.836 in the test on RAW-Dual [1] (agonist: LPS (TLR4) 0.1 ug/mL), 0.674 in the test on RAW-Dual [1] (setting [4]), 0.874 in the test with RAW-Dual [1] (setting [5]) and 0.586 in the test on RAW-Dual [1] (setting [6]).
On the same counts, the results for `COc1ccc(CCc2nc3cc(-c4c(C)noc4C)ccc3n2CC(C)N2CCOCC2)cc1Cl` (stereo not given) (library stock concentration (final ~1000-fold dilution): 10 mM) are 4.47, 2.49, 1.06 and 2.27.
On to `CCCOc1ccc(CCc2nc3cc(-c4c(C)noc4C)ccc3n2CCN2CCOCC2)cc1.Cl`, for which the “NF-kB SEAP reporter activity” value was 1.53 in the test on RAW-Dual [2] (setting [7]) and 1.98 in the test with RAW-Dual [2] (setting [8]).
In the case of `COc1ccc(CCc2nc3cc(-c4c(C)noc4C)ccc3n2CC(C)N2CCOCC2)cc1Cl` (stereo not given), the “NF-kB SEAP reporter activity” value with RAW-Dual [2] (setting [7]) came to 1.51; in the test with RAW-Dual [2] (setting [8]), 2.65.
With `CCCOc1ccc(CCc2nc3cc(-c4c(C)noc4C)ccc3n2CCN2CCOCC2)cc1.Cl` (library stock concentration (final ~1000-fold dilution): 10 mM), the “NF-kB SEAP reporter activity” value in the test with RAW-Dual [1] (agonist: LPS (TLR4) 0.1 ug/mL) was found to be 2.48; in the test with RAW-Dual [1] (setting [4]) it was 1.9; with RAW-Dual [1] (setting [5]), 0.609; in the test with RAW-Dual [1] (setting [6]), 1.04.
On the same counts, the results for `Cc1nc2cc(F)c(F)cc2n1-c1cncc(Nc2ccc(C(F)(F)F)cc2)n1` (library stock concentration (final ~1000-fold dilution): 10 mM) are 1.36, 1.31, 0.571 and 0.582.
`Cc1nc2cc(F)c(F)cc2n1-c1cncc(Nc2ccc(C(F)(F)F)cc2)n1`: the “NF-kB SEAP reporter activity” value stood at 1.56 with RAW-Dual [2] (setting [7]) and 1.33 with RAW-Dual [2] (setting [8]).
On the same counts, the results for `CC1=CC2(O)OC3(CC2=C(C)C)C(C)CCC13` (stereo not given) are 0.957 ± 0.03 and 1.03 ± 0.025.
On to `CC1=CC2(O)OC3(CC2=C(C)C)C(C)CCC13` (stereo not given) (library stock concentration (final ~1000-fold dilution): 10 mM), for which the “NF-kB SEAP reporter activity” value with RAW-Dual [1] (agonist: LPS (TLR4) 0.1 ug/mL) was determined as 1.04 ± 0.043; with RAW-Dual [1] (setting [4]), 0.938 ± 0.07; in the test on RAW-Dual [1] (setting [5]) it was 0.963 ± 0.062; in the test on RAW-Dual [1] (setting [6]), 1.06 ± 0.049.
For the compound `CCc1cc2c(cc1N1CCC(N3CCOCC3)CC1)C(C)(C)c1[nH]c3cc(C#N)ccc3c1C2=O.Cl`, the “NF-kB SEAP reporter activity” value with RAW-Dual [2] (library stock concentration (final ~1000-fold dilution): 2 mM, cytotoxicity flag (confluency mask): not cytotoxic, agonist: MPLA (TLR4) […]) came out at 1.31.
On to `CCc1cc2c(cc1N1CCC(N3CCOCC3)CC1)C(C)(C)c1[nH]c3cc(C#N)ccc3c1C2=O.Cl` (library stock concentration (final ~1000-fold dilution): 2 mM), for which the “NF-kB SEAP reporter activity” value in the test with RAW-Dual [1] (agonist: LPS (TLR4) 0.1 ug/mL) amounted to 1.71; in the test on RAW-Dual [1] (setting [4]), 1.17; in the test on RAW-Dual [1] (setting [5]), 1.15; in the test with RAW-Dual [1] (setting [6]), 1.15.
Consider `O=C(O)c1ccc(/C=C2/SC(=S)N(Cc3cccc(C(F)(F)F)c3)C2=O)cc1`, for which the entries for the “NF-kB SEAP reporter activity” value in the test with RAW-Dual [2] (setting [7]) and in the test on RAW-Dual [2] (setting [8]) were 0.954 and 0.727, respectively.
For the compound `O=C(O)c1ccc(/C=C2/SC(=S)N(Cc3cccc(C(F)(F)F)c3)C2=O)cc1` (library stock concentration (final ~1000-fold dilution): 10 mM), the “NF-kB SEAP reporter activity” value stood at 0.619 in the test with RAW-Dual [1] (agonist: LPS (TLR4) 0.1 ug/mL), 0.737 in the test with RAW-Dual [1] (setting [4]), 0.832 in the test on RAW-Dual [1] (setting [5]) and 0.5 with RAW-Dual [1] (setting [6]).
For `COc1cc(OCc2cccc(-c3ccccc3)c2C)cc(OC)c1CN1CCCCC1C(=O)O` (stereo not given) (library stock concentration (final ~1000-fold dilution): 10 mM), the “NF-kB SEAP reporter activity” value stood at 1.21 in the test with RAW-Dual [3] (agonist: LPS (TLR4) 0.1 ug/mL), 0.794 in the test on RAW-Dual [3] (setting [4]), 1.03 in the test with RAW-Dual [3] (setting [5]) and 1.17 in the test on RAW-Dual [3] (setting [6]).
As for `COc1cc(OCc2cccc(-c3ccccc3)c2C)cc(OC)c1CN1CCCCC1C(=O)O` (stereo not given), the “NF-kB SEAP reporter activity” value in the test on RAW-Dual [2] (library stock concentration (final ~1000-fold dilution): 10 mM, cytotoxicity flag (confluency mask): cytotoxic (confluency <70% of control), agonist: Imiquimod (TLR7) […]) is 1.22; in the test with RAW-Dual [2] (library stock concentration (final ~1000-fold dilution): 10 mM, cytotoxicity flag (confluency mask): cytotoxic (confluency <70% of control), agonist: MPLA (TLR4) […]) it was 1.03.

The record behind these values is the supplement of paper PMC10037445.
